# Measured values taken from PubChem BioAssay AID2328 (The Scripps Research Institute Molecular Screening Center, 2010).
# The other results are listed elsewhere or left out. Unmarked numbers belong to inactive results.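 Rule for the calls: active = mean inhibition over triplicates above a set limit taken from the primary EBNA-1 screen (cut at about 37% in these data); inactive = the rest.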
# Target: Lytic switch protein BZLF1 (Epstein-Barr virus (strain B95-8)) (UniProt P03206)
# Experiment: blockers of Zta binding to ZRE DNA – biochemical, fluorescence polarization, triplicate, counter-screen for EBNA-1 inhibitor project (AID 2328);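 note: purified full length Zta protein with Cy5 labeled ZRE DNA probe; 0% = Zta with DMSO and 100% = wells lacking Zta protein; inhibitors lower polarization by freeing the labeled DNA probe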
# Conditions: Cy5 fluorescence polarization, at 11.1 µM, active compounds read high
# Lytic switch protein BZLF1 (Epstein-Barr virus (strain B95-8)), sequence (P03206 whole entry, looked up): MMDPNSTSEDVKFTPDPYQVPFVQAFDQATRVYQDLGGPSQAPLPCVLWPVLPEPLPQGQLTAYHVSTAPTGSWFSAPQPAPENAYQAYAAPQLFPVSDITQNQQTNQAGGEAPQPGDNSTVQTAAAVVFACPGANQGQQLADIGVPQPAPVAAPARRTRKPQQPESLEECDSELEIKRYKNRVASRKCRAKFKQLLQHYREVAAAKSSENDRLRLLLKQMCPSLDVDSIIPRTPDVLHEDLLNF
row,SMILES,inhibition [%]
1,COc1ccc(CNc2nc3c(c(=O)[nH]c(=O)n3C)n2Cc2ccccc2)cc1,-15.5
2,O=C(COc1ccc(/C=N/NC(=O)c2ccc(O)cc2)cc1)Nc1ccc([N+](=O)[O-])cc1,31.8
3,COc1ccc(CCNC(=S)N2CCN(S(=O)(=O)c3ccc(F)cc3)CC2)cc1,-0.49
4,Cc1[nH]n(C(N)=S)c(=O)c1N=Nc1ccc(Cl)cc1Cl,-7.48
5,N#Cc1ccc(N2Cc3ccccc3/C2=N/C(=O)Nc2ccc(Cl)cc2)cc1,-9.43
6,COc1ccc(C(=O)CSc2nnc(NC(=O)C3CC(=O)N(c4cccc(OC)c4)C3)s2)cc1 (centres undefined),-0.54
7,COc1ccc(-c2ccc(Nc3ccc(S(=O)(=O)N4CCCC4)cc3)nn2)cc1OC,-8.43
8,CCC(=O)Nc1ccc(C(=O)Nc2ccc3c(c2)C(=O)N(CC2CCCO2)C3=O)cc1 (centres undefined),-3.33
9,CCOc1cccc(SCc2noc(C(=O)NC(C)C)c2C(=O)O)c1,2.79
10,Nc1nnc(SCC(=O)Nc2ccc3nc(SCC(=O)Nc4ccccc4)sc3c2)s1,8.16
11,Cc1ccc(O)c(/C=N/NC(=O)COc2ccc3c(C)cc(=O)oc3c2)c1,-17
12,COc1ccc(-c2nonc2NC(=O)c2oc3ccc(F)cc3c2C)cc1OC,-0.1
13,O=C(Nc1cccc(NC(=O)c2ccc(Br)cc2)c1)c1ccccc1,4.83
14,Cc1cccc(NC(=O)Cn2c(=O)n(Cc3ccccc3)c(=O)c3c(C)c(C)sc32)c1,-8.61
